Assay outcomes as filed in PubChem BioAssay.
In the library only some 1% were active in any assay of this set; here they are far more common.
cytoskel mod = modifiers of cytoskeleton assembly; inhibition, % at 2 µM; 91,000 compounds, 0.18% hits; HUVEC TNFa F-actin phalloidin imaging, high content; AID 836;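 active means inhibition above the batch mean plus 3 SD and confirmed as a hit by visual image inspection, cut at about 30% in these data, passing the limit was not always enough; inconclusive means above the inhibition threshold but rejected on visual inspection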
VCAM1 TNFa inh = reduces TNF alpha induced VCAM1 expression in HUVEC. AID 802. HUVEC TNFa-induced VCAM-1 immunofluorescence, high-content imaging. inhibition, % at 2 µM. 95,000 compounds, 0.48% hits;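 active means inhibition above the batch mean plus 3 SD, with images confirmed as a hit by eye, cut at about 37% in these data; inconclusive means inhibition above that limit but hit not confirmed in images; inactive means inhibition not above that limit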;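 further: 0% = TNF-stimulated DMSO wells and 100% = unstimulated control wells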
HUVEC tox TNFa = HUVEC cytotoxicity counter-screen, TNF alpha stimulated | HUVEC TNFalpha-stimulated, Hoechst cell count, imaging | cell count reduction, % at 2 µM | 93,000 compounds, 0.17% hits;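 active means cell count reduction exceeding the screen mean by over 5 SD, scaled to untreated wells per plate, cut at about 78% in these data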;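 further: cells counted after 24 h of TNF alpha exposure following the 1 h pretreatment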
E-sel TNF inh = TNF alpha driven E-selectin expression inhibition; HUVEC TNFa-induced E-selectin immunofluorescence, high content; inhibition, % at 2 µM; 120,000 compounds, 0.71% hits;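 active means inhibition above the batch mean plus 3 SD, and confirmed as a hit on visual image review, cut at about 43% in these data; inconclusive means passes the inhibition cutoff but fails visual image review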;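 further: 0% = TNF-stimulated DMSO wells and 100% = unstimulated control wells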
* hit, by the source's call.

How did COc1ccc(OC)c(CCNC(=O)CSc2ccsc2[N+](=O)[O-])c1 do in these assays?
E-sel TNF inh: 77*

What do the screens show for `CC(C)CCNC(=O)c1nnc(Cc2ccc(Cl)cc2)o1`?
cytoskel mod: -10; VCAM1 TNFa inh: -3; HUVEC tox TNFa: -2; E-sel TNF inh: 70*

Results for COc1cc(C(=O)OCCNC(=O)c2ccncc2)cc(OC)c1OC ?
E-sel TNF inh: 62*

What do the screens show for `O=C(O)CC(NC(=O)c1cccc([N+](=O)[O-])c1)c1ccc2c(c1)OCO2` (stereo not given)?
E-sel TNF inh: 30

How did O=S1(=O)CCC(NC(=S)N2CCCCCC2)C1 (stereo not given) do in these assays?
E-sel TNF inh: 70*

What do the screens show for `COC(=O)c1[nH]c2cc(OC)ccc2c1NC(=O)CN1CCC(C(N)=O)(N2CCCCC2)CC1`?
cytoskel mod: 55*; VCAM1 TNFa inh: 50*; HUVEC tox TNFa: -15; E-sel TNF inh: 2

Results for COc1cccc(=O)c2c(C)oc(C)c12 ?
cytoskel mod: -3; VCAM1 TNFa inh: 11; HUVEC tox TNFa: 0; E-sel TNF inh: 7

What do the screens show for `CCCCN1C(=O)C2C3C=CC(C2C1=O)C1C2C(=O)N(CCCC)C(=O)C2C31` (stereo not given)?
E-sel TNF inh: 72*

What do the screens show for `CC1(C)CC(=O)c2cc(C(=O)NC3CCSC3=O)c(=O)n(-c3ccccc3)c2C1` (stereo not given)?
cytoskel mod: 46; VCAM1 TNFa inh: -6; HUVEC tox TNFa: -1; E-sel TNF inh: 14

Results for Cc1c(Cl)cccc1-n1c(SCC(=O)N2CCC(C(=O)O)CC2)nnc1-c1ccncc1 ?
E-sel TNF inh: -45

How did O=C(Cc1cccs1)NCc1ccccc1 do in these assays?
E-sel TNF inh: -35

What do the screens show for `Cn1cc(/C=N/n2cnc3scc(-c4ccc(Cl)cc4)c3c2=O)c2ccccc21`?
cytoskel mod: -205; VCAM1 TNFa inh: 75*; HUVEC tox TNFa: 65

How did CC(/C=N/NC(=O)CN1CCN(Cc2ccc(Cl)cc2)CC1)=C\c1ccco1 do in these assays?
E-sel TNF inh: 9

Results for O=C(OCC1CC(c2ccccn2)=NO1)c1ccc(Br)cc1 (stereo not given) ?
E-sel TNF inh: 96*

Results for COc1ccc(N(CC(=O)Nc2ccc3c(c2)OCO3)S(C)(=O)=O)c(OC)c1 ?
cytoskel mod: -14; VCAM1 TNFa inh: 6; HUVEC tox TNFa: -10; E-sel TNF inh: 64*

How did Clc1ccc(Nc2nc3cccnc3s2)cc1 do in these assays?
E-sel TNF inh: 72*

How did O=C(CS(=O)c1ccc(C(F)(F)F)cc1[N+](=O)[O-])Oc1ccccc1 (stereo not given) do in these assays?
cytoskel mod: 29; VCAM1 TNFa inh: 88*; HUVEC tox TNFa: 20; E-sel TNF inh: 84*

Results for CCOC(=O)C(C)Oc1cccc2c(=O)n(CC(=O)NCc3ccc4c(c3)OCO4)ccc12 (stereo not given) ?
cytoskel mod: inconclusive; VCAM1 TNFa inh: 39; HUVEC tox TNFa: 94*

Results for O=C1c2cccc3c([N+](=O)[O-])ccc(c23)C(=O)N1c1ccc(Cl)cn1 ?
cytoskel mod: -10; VCAM1 TNFa inh: 69*; HUVEC tox TNFa: 30; E-sel TNF inh: 37

How did CNc1nc(N)c(C(=O)C23CC4CC(CC(C4)C2)C3)s1 do in these assays?
E-sel TNF inh: -34

How did O=C(c1ccc(Br)cc1)c1cc([N+](=O)[O-])ccc1N1CCCCC1 do in these assays?
cytoskel mod: -39; VCAM1 TNFa inh: 92*; HUVEC tox TNFa: 63; E-sel TNF inh: 15

Results for O=C(CSc1nc2ccccc2o1)Nc1cc(C(F)(F)F)ccc1N1CCOCC1 ?
cytoskel mod: 4; VCAM1 TNFa inh: 4; HUVEC tox TNFa: -17; E-sel TNF inh: -15

What do the screens show for `C=CCOc1c2ccc(C(=O)NCc3ccc(OC)cc3)cc2nn1C`?
cytoskel mod: -16; VCAM1 TNFa inh: -10; HUVEC tox TNFa: -25; E-sel TNF inh: 13

How did Cc1nc2ccccc2c(=O)n1NC(=O)c1ccc([N+](=O)[O-])cc1 do in these assays?
E-sel TNF inh: -13

What do the screens show for `Clc1ccc(-n2ncc3c(NCc4ccc5c(c4)OCO5)ncnc32)cc1`?
cytoskel mod: -15; VCAM1 TNFa inh: 80*; HUVEC tox TNFa: 28; E-sel TNF inh: -21

How did CC(C)Oc1ccccc1C1CC(=O)Nc2cc3c(cc21)OCCO3 (stereo not given) do in these assays?
cytoskel mod: 2; VCAM1 TNFa inh: 86*; HUVEC tox TNFa: 46; E-sel TNF inh: -8

What do the screens show for `Cc1cc(C(=O)NN)c2cc(Br)ccc2n1`?
cytoskel mod: 12; VCAM1 TNFa inh: 56*; HUVEC tox TNFa: 52; E-sel TNF inh: -10

Results for CCn1cc(C(=O)NCc2ccco2)c(=O)c2cc(S(=O)(=O)N3CCc4ccccc4C3)ccc21 ?
cytoskel mod: -31; VCAM1 TNFa inh: -3; HUVEC tox TNFa: -13; E-sel TNF inh: 100*

How did COc1ccc(OC)c(C(=O)c2coc3ccc(O)cc23)c1 do in these assays?
cytoskel mod: 61*; VCAM1 TNFa inh: 8; HUVEC tox TNFa: -30; E-sel TNF inh: -12

Results for Cc1cc(NC(=O)CSc2nnc3c4c(C)c(C)sc4ncn23)no1 ?
cytoskel mod: -2; VCAM1 TNFa inh: -8; HUVEC tox TNFa: -8; E-sel TNF inh: 69*

What do the screens show for `CC1(C)C2CC=C(/C=N/NC(=O)c3ccc(O)cc3)C1C2` (stereo not given)?
E-sel TNF inh: 31

How did O=S(=O)(/N=C(/Nc1ccc(F)c(F)c1F)c1ccccc1)c1ccccc1 do in these assays?
E-sel TNF inh: 2

What do the screens show for `Cc1ccc(OCC(O)CNS(=O)(=O)c2ccccc2C(=O)N2CCCCC2)cc1` (stereo not given)?
cytoskel mod: 44*; VCAM1 TNFa inh: 22; HUVEC tox TNFa: 48; E-sel TNF inh: 3

What do the screens show for `O=C(CN1CCOCC1)Nc1ccc(OCc2ccccc2)cc1`?
cytoskel mod: -19; VCAM1 TNFa inh: -1; HUVEC tox TNFa: 7; E-sel TNF inh: 38

What do the screens show for `COc1cccc(CN2C(=O)CCC2(C)C(=O)NC2CCCC2)c1` (stereo not given)?
cytoskel mod: -7; VCAM1 TNFa inh: 12; HUVEC tox TNFa: -8; E-sel TNF inh: 27

What do the screens show for `CCCn1c(N)c(C(=O)CSc2nnnn2-c2ccc(O)cc2)c(=O)n(C)c1=O`?
cytoskel mod: -7; VCAM1 TNFa inh: -9; HUVEC tox TNFa: 16

Results for Cc1ccc(-n2ncc3c(N4CCN(c5ccccc5)CC4)ncnc32)c(C)c1 ?
cytoskel mod: 5; VCAM1 TNFa inh: 96*; E-sel TNF inh: -4

Results for CCN(CC)CCNC(C(=O)Nc1cccc(C(C)=O)c1)c1ccccc1 (stereo not given) ?
E-sel TNF inh: -6

What do the screens show for `C=CCn1c(CSCc2ccc(C)cc2)nnc1SCC(=O)NCc1ccccc1`?
cytoskel mod: 6; VCAM1 TNFa inh: 2; HUVEC tox TNFa: -12; E-sel TNF inh: -9

What do the screens show for `Cc1cc(C)n(-c2nc3ccccc3nc2N2CCC(C)CC2)n1`?
cytoskel mod: -9; VCAM1 TNFa inh: 12; HUVEC tox TNFa: -4; E-sel TNF inh: -8

Results for COc1ccc(C(C)(C)C)cc1S(=O)(=O)N1CCN(C)CC1 ?
cytoskel mod: 21; VCAM1 TNFa inh: 93*; HUVEC tox TNFa: -22; E-sel TNF inh: 11

What do the screens show for `COc1ccc(C2=Nn3c(nnc3-c3ccncc3)SC2)cc1OC`?
cytoskel mod: 9; VCAM1 TNFa inh: 3; HUVEC tox TNFa: -15; E-sel TNF inh: -8
